# Bioassay records: PubChem, National Center for Advancing Translational Sciences (NCATS)
# 3T3 cytotox: Cytotoxic Profiling in NIH 3T3 Cell Line of Diverse Libraries Using Quantitative High-Throughput Screening. Potency, µM (top dose mostly 96.7 µM), without a hit: at the highest dose activity change, negative = cytotoxicity, hits mostly inhibitors. NIH 3T3 viability, CellTiter-Glo ATP luminescence, 48-72 h. actives 4.3% (n = 94,000); note: % is set by controls: 0 for no effect and ±100 for the full control effect; nearly all actives have a fitted effect of over 55% in size
#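 Cytotoxicity is measured as loss of cellular ATP: NIH 3T3 cells (400/well) are exposed to compound for 48 or 72 hr at 37 °C, then CellTiter-Glo luminescence is imaged after 10 min at room temperature.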
# GPT2 inhibitor: Primary qHTS assay for inhibitors of Glutamate pyruvate transaminase 2 (GPT2); Alanine aminotransferase 2 (Homo sapiens), Q8TD30; Recombinant GPT2, coupled pyruvate oxidase/HRP Amplex Red fluorescence; Potency, µM (highest dose often 57.7 µM), for inactives: top-dose activity change, negative = inhibition, actives largely listed as inhibitors; actives 0.25% (n = 100,000); AID 1671188, 2021; note: % is set by controls: 0 for no effect and ±100 for the full control effect; nearly all actives have a fitted effect of over 60% in size
#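 Fluorescence read-out: pyruvate from GPT2 turnover coupled to pyruvate oxidase, HRP and Amplex Red (0.2mM ThPP, 0.2U/mL PO and HRP, 50uM Amplex final). Substrates 250uM a-KG, 2mM L-alanine; enzyme 10ng/uL; 30 min RT.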
# Luciferase inh: Firefly luciferase inhibition profiling of diverse chemical library using quantitative high-throughput screening; purified P. pyralis luciferase, luminescence, biochemical; Potency, µM (series often up to 115 µM), usual class: inhibitors; actives 2.5% (n = 76,000); note: % is set by controls: 0 for no effect and ±100 for the full control effect; nearly all actives have a fitted effect of over 65% in size
# Target sequence (P08659 whole entry, looked up): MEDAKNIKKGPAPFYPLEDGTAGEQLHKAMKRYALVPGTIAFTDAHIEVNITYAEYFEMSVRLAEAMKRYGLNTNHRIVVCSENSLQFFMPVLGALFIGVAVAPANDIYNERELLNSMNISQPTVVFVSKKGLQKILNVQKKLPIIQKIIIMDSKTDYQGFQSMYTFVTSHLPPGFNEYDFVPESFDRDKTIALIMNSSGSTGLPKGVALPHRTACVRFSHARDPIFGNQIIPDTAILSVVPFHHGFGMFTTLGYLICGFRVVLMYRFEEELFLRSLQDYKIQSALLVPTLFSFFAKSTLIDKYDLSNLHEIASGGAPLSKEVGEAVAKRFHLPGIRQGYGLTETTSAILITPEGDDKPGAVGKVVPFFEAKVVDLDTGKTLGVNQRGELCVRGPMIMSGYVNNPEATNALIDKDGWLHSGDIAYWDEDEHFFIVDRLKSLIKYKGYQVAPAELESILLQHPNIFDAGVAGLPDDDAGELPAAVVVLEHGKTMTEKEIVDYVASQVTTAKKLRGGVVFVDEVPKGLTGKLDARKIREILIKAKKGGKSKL
#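 Inhibitors were tested against purified firefly luciferase in a biochemical, low-substrate format (both substrates at 10uM) and luminescence measured with a CCD imager.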
# hNpr1 antagonist: Natriuretic polypeptide receptor (hNpr1) antagonism - Primary qHTS. HEK293 hNpr1 GloSensor cGMP, ANP-stimulated luminescence. Potency, µM (titrated, usually from 46.3 µM), inactives show at the top dose activity change, negative = inhibition, hits mostly inhibitors. actives 1.6% (n = 76,000). AID 1347048, 2019; calls by dose curve; note: % is set by controls: 0 for no effect and ±100 for the full control effect; nearly all actives have a fitted effect of over 60% in size
#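 HEK293 cells stably expressing human Npr1 and cGMP GloSensor pGS-40F, loaded 2 h with 2% GloSensor reagent, given compound 30 min at room temperature. Luminescence read before and 20 min after 0.1 nM hNppA.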
# HEK cytotox: Cytotoxic Profiling in HEK 293 Cell Line of Diverse Libraries Using Quantitative High-Throughput Screening; HEK 293 viability, ATP luminescence (CellTiter-Glo), 48-72 h; Potency, µM (top dose mostly 115 µM), for the others: at the top dose activity change, negative = cytotoxicity, most hits filed as inhibitors; actives 6.6% (n = 94,000); note: % is set by controls: 0 for no effect and ±100 for the full control effect; nearly all actives have a fitted effect of over 60% in size
#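 CellTiter-Glo luminescence (cellular ATP) was read after 48 or 72 hr of compound exposure at 37 degree Celsius. Cells were HEK 293 plated at 250 cells/well.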
# NPR1 antag cnf: Natriuretic polypeptide receptor (hNpr1) antagonism - Confirmation; shares compounds with hNpr1 antagonist; HEK293 hNpr1 cGMP GloSensor luminescence, ANP-stimulated; Potency, µM (highest dose often 57.6 µM), for inactives: top-dose activity change, negative = inhibition, actives largely listed as inhibitors; actives 76% (n = 1,400); AID 1347044, 2019; calls by dose curve; note: nearly all actives have a fitted effect of over 70% in size
# NPR2 antag: Natriuretic polypeptide receptor (hNpr2) antagonism - Subtype selectivity assay. actives 67% (n = 1,400). AID 1347046, 2019. HEK293 hNpr2 GloSensor cGMP luminescence, CNP-stimulated. Potency, µM (top dose mostly 57.6 µM), without a hit: top-dose activity change, negative = inhibition, usual class: inhibitors. shares compounds with hNpr1 antagonist; calls by dose curve; note: nearly all actives have a fitted effect of over 70% in size
# FLuc counter: Natriuretic polypeptide receptor (hNpr1) antagonism - Confirmation firefly luciferase (FLuc) inhibition counterscreen | shares compounds with hNpr1 antagonist | purified FLuc enzyme, luminescence, Km substrate | Potency, µM (highest dose often 57.6 µM), inactives show top-dose activity change, negative = inhibition, hits mostly inhibitors | actives 0.7% (n = 1,400); note: 0% is about no effect
# GloSensor ctrl: Natriuretic polypeptide receptor (hNpr1) antagonism - Counterscreen GloSensor control cell line; shares compounds with hNpr1 antagonist; HEK293 GloSensor cGMP, SNP-stimulated, luminescence; Potency, µM (series often up to 57.6 µM), without a hit: top-dose activity change, negative = inhibition, actives largely listed as inhibitors; actives 69% (n = 1,400); calls by dose curve; note: % is set by controls: 0 for no effect and ±100 for the full control effect; nearly all actives have a fitted effect of over 70% in size
# Active calls of the source: *; i = inactive; ? = inconclusive; · = no result given; [ ] = another dose, or the depositor's remark. Shown are actives, neighbours in structure and some others; about 10% of the full set was active somewhere. Unless noted, calls come from the whole dose curve; as a rule, active = well fitted curve in the direction sought with a large enough effect; inconclusive = small, poorly fitted or top-dose-only effect, or another doubt; inactive = no such curve, though single readings can be large; an effect the other way counts as inactive or inconclusive. Potency is the fitted concentration of half-maximal effect.
SMILES,3T3 cytotox,GPT2 inhibitor,Luciferase inh,hNpr1 antagonist,HEK cytotox,NPR1 antag cnf,NPR2 antag,FLuc counter,GloSensor ctrl
Cc1ccccc1-n1ncc(C(C)NC(=O)c2cn[nH]c2-n2cnnn2)c1C (centres undefined),-28.7%,-2.2%,i,3.0%,-7.8%,·,·,·,·
CC(C)N1C(=O)CO[C@H]2CCN(Cc3ccccc3Cl)CC[C@@H]21,?,0.7%[88.5 µM],i,2.82µM*,?,7.89µM*,11.1µM*,3.2%[86.2 µM],6.27µM*
Cn1cc(-c2cccc(O)c2)c2nc(COc3ccc(Cl)cc3)cn2c1=O,?,-0.9%[88.5 µM],i,35.5µM*,31.6µM*,39.6µM*,?,-27.2%[86.2 µM],35.3µM*
CCOC(=O)C1=C(C)N=C2SC=C(CC(=O)NCc3ccco3)N2C1c1ccccc1Cl (centres undefined),-21.8%,-1.8%,i,11.2µM*,?,?,?,3.3%,-16.9%
Cc1nc2ccccn2c1C(=O)NC(C)c1cnn(-c2ccccn2)c1C (centres undefined),?,i,i,4.47µM*,?,6.11µM*,9.68µM*,6.5%,4.85µM*
CC(C)Oc1ccc(CNC(=O)c2cc3n(n2)CC(c2ccc(Cl)cc2)OC3)cc1 (centres undefined),?,?,i,?,?,?,-21.7%,2.0%,-25.3%
COc1ccc(CN2CCCCC23Cc2ccccc2CNC3=O)c(OC)n1 (centres undefined),?,?,·,·,?,?,17.2µM*,-0.7%,3.7%
COCCOCc1nc(C2CCN(C(=O)NCc3ccc(OC)cc3)CC2)no1,2.6%,i,i,1.0%,i,·,·,·,·
O=C(c1ccc(F)c(Cl)c1)N1CCC(Cc2nc(-c3cnccn3)no2)CC1,31.6µM*,i,i,?,?,21.7µM*,?,-0.2%,19.3µM*
C=CCOCC(O)CN1CCC(=O)N(C2CCCC2)Cc2c1ccc(OC)c2OCC=C (centres undefined),-24.7%,·,·,·,?,·,·,·,·
COC(=O)c1cccc(NC(=S)N[C@@H]2C=C[C@@H](c3c(C)nn(-c4ccc(F)cc4)c3C)C2)c1,?,-14.5%,i,?,31.6µM*,21.7µM*,?,-23.2%,21.7µM*
COc1ccc(-c2cc(N3CCCC(NC(=O)c4ccccc4F)C3)n[nH]2)cc1 (centres undefined),?,?,?,-16.8%,?,·,·,·,·
O=C(NCc1ccc(F)c(Cl)c1)c1cc2n(n1)CC(c1ccc(Cl)cc1)OC2 (centres undefined),?,-16.0%,i,?,35.5µM*,?,-27.5%,3.1%,?
